# Most compounds without a hit are left out; they make up all but 1.8% or so of the library.
# Jurkat NFkB inh: inhibitors of induced NF-kB luciferase reporter, primary screen, TCR NF-kB activation inhibitor project, cell-based, luminescence, uHTS. Jurkat, PMA/ionomycin-induced NF-kB luciferase reporter. inhibition, % at 4 µM. 0.53% of 330,000 active; in the data active = inhibition above about 50%
# 697 NFkB inh: inhibitors of PMA/ionomycin-induced NF-kB reporter, 697 cells, primary screen, B-cell NF-kB inhibitor project, cell-based, luminescence, uHTS. 697 B-cell NF-kB luciferase reporter, 16 h. inhibition, % at 4 µM. 0.33% of 330,000 active. AID 435022, 2010; in the data active = inhibition above about 35%
# Beta apoptosis: inhibitors of cytokine-induced beta cell apoptosis, primary screen, luminescence | INS-1E cytokine-induced death, ATP luminescence, 48 h; percent of positive-control rescue, neutral wells zero | protection from apoptosis, % (test concentration not listed) | 0.8% of 300,000 active;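 active = Every replicate reaches about 75%, or at least half do and their mean reaches it too, limit read from the data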;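 note: 0% = cytokine-treated negative control wells and 100% = positive control rescue; higher means more ATP so stronger rescue from cytokine killing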
# Gli-Sufu antag: Gli-Sufu pathway antagonists, primary screen, luciferase luminescence, Sufu-KO-LIGHT cells, uHTS. 0.74% of 340,000 active. Sufu-KO-LIGHT fibroblasts, Gli luciferase reporter luminescence. inhibition, % at 5 µM;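 active = inhibition above about 55%, limit read from the data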;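 note: 0% = DMSO-treated cells and 100% = wells with medium but no cells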
# 697 NFkB conf: PMA/ionomycin-induced NF-kB reporter inhibitors, 697 retest, confirmation, B-cell NF-kB inhibitor project, cell-based, luminescence, single concentration. shares compounds with 697 NFkB inh. 697 B-cell NF-kB luciferase, 16 h. inhibition, % at 4 µM. 35% of 2,000 active. AID 449746, 2010; in the data active = inhibition mostly above about 28%, no sharp cut-off; inactive = mostly below about 22%
# Active calls of the source: *; i = inactive; x = not tested or not shown.
SMILES,Jurkat NFkB inh,697 NFkB inh,Beta apoptosis,Gli-Sufu antag,697 NFkB conf
CCOC(=O)c1c(C)nc2ccccn12,5.0,3.1,-6.4,0.6,x
CCO/N=C(/c1nonc1N)N1CCN(c2ccc([N+](=O)[O-])cc2)CC1,21.1,8.0,1.4,12.0,x
CCc1ccc2nc(Nc3nc(COC)cc(=O)[nH]3)nc(C)c2c1,8.7,42.4*,x,-2.4,38.4*
COc1cccc(/C=C(\C#N)c2nc3ccccc3[nH]2)c1OCC(=O)O,-24.5,-54.4,x,-16.2,x
CN1C(=O)c2cccc3c(S(=O)(=O)Nc4ccccc4F)ccc1c23,4.3,37.2*,-2.2,14.4,34.2*
O=C(COc1ccc(Cl)cc1)NCCN1CCCCC1,-11.0,7.7,-3.4,3.3,x
CSc1ccc(/C=C(\C#N)C(=O)NC2CCCCC2)cc1,6.3,-23.3,10.3,-0.7,x
COc1cc(/C=N/Nc2nc(Nc3ccccc3)nc(N3CCCCC3)n2)ccc1OCC(=O)O,-9.2,-18.9,16.3,-8.6,x
COc1ccc(C(=O)N=c2sccn2C)cc1,-51.7,-31.7,1.9,-41.6,x
CCOC(=O)C(NCCCO)c1ccccc1 (stereo not drawn),-11.4,-11.9,-8.6,-13.7,x
Cc1cc(C)cc(OCc2nnc(SCC(=O)c3ccccc3)o2)c1,4.6,46.3*,-4.7,-0.6,44.8*
O=[N+]([O-])c1ccc(Nc2ccccc2)c2nonc12,-3.8,0.1,13.5,4.4,x
COc1ccc(S(=O)(=O)Nc2ccccc2C(=O)NC2CC2)cc1NC(C)=O,9.4,12.2,-3.0,-3.8,x
COc1ccc(-c2cccc([C@H]3[C@@H]4C=CC[C@@H](C)[C@@H]4C(=O)N3Cc3ccccc3)c2)cc1,x,23.4,x,-2.5,x
Cc1cccc(/C=N/NC(=O)c2ccc3c(c2)OCCO3)c1O,-112.2,-352.1,94.4*,x,-464.7
Cc1ccc(S(=O)(=O)c2nc(NCc3ccc4c(c3)OCO4)sc2Cl)cc1,7.0,8.4,-1.7,3.9,x
CC(C)n1cnc2c(Nc3ccc(F)c(Cl)c3)nc(NCCO)nc21,-18.7,-22.7,-1.9,14.4,x
CCCC(=O)N1CCN(c2nc(CC(C)C)c3c(c2C#N)CCC3)CC1,-10.3,-15.7,0.3,5.2,x
O=C(C(Cc1ccc(Cl)cc1)NS(=O)(=O)c1ccccc1)N1CC[C@@]2(O)CCCC[C@H]2C1 (stereo partly drawn),-3.9,-11.3,-6.2,7.0,x
O=C(c1ccc(N2CCCC2)c([N+](=O)[O-])c1)N1CCc2ccccc2C1,2.5,36.5*,-6.9,16.7,15.7
Nc1nc(Nc2ccccc2F)sc1C(=O)c1ccccc1,-57.7,-260.0,3.7,-37.7,-21.0
COc1ccccc1C(=O)NCCC(=O)Nc1nc2ccccc2[nH]1,-8.1,5.7,-9.5,-6.9,x
CCC(=O)N1c2ccccc2C(N(C(C)=O)c2ccccc2)CC1C (stereo not drawn),11.6,37.3*,x,21.5,45.0*
O=C(c1cc(-c2ccc(Cl)c(Cl)c2)on1)N1CCCCC1,-143.7,-113.5,4.9,-59.9,x
Cc1csc(NC(=O)c2ccc(C)c([N+](=O)[O-])c2)n1,-146.1,-311.3,2.5,1.9,-243.4
SMILES,Jurkat NFkB inh,697 NFkB inh,Beta apoptosis,Gli-Sufu antag,697 NFkB conf
Cc1ccc(/C=C2\SC(=S)N(CCCC(=O)Nc3ccc(O)cc3)C2=O)cc1,-1.0,92.2*,-1.0,42.2,90.1*
COc1cc(/C=N/Nc2nc(Nc3ccccc3)nc(N3CCOCC3)n2)ccc1OC(=O)c1ccco1,-45.3,48.9*,-4.0,20.1,38.7*
Cn1nc(-c2ccc(Cl)cc2)nc2c(=O)n(C)c(=O)nc1-2,27.6,-315.7,99.4*,x,-293.2
Cc1[nH]c2ccccc2c1/C=N/Nc1nc(Nc2ccccc2)nc(N2CCOCC2)n1,49.5,48.7*,12.0,12.1,54.8*
O=C1CC(c2ccc3c(c2)OCO3)CN1 (stereo not drawn),24.1,38.3*,-1.8,2.2,11.8
Cc1csc(NC(=O)c2cc3ccccc3o2)n1,-135.1,35.8*,3.1,-100.0,13.6
COc1ccc(/C=C2\SC(=S)N(CCCC(=O)Nc3ccccn3)C2=O)cc1OC,9.5,16.3,-11.2,8.1,x
CC(C)Oc1ccc(C(CC(=O)O)c2ccc(F)cc2)cc1 (stereo not drawn),-0.4,-13.5,1.1,5.7,x
CCCCc1cc(=O)oc2cc(OCC(=O)N(CC)CC)ccc12,8.8,39.2*,3.7,-4.3,21.5
CCN(CC)c1ccc(/C=C(\C#N)c2ccccn2)cc1,-11.6,-290.5,28.2,-62.8,-428.2
Clc1ccc(C2=Nn3c(Cn4nnc5ccccc54)nnc3SC2)cc1,-16.0,-15.8,-5.9,-0.6,x
Cc1oc(-c2ccc(-c3ccccc3)cc2)nc1CN(C)C1CCOC1 (stereo not drawn),-50.7,-311.1,5.4,-74.8,-338.5
O=C(COC(=O)c1ccc(Br)cc1)NCc1ccccc1,-3.4,-22.6,-3.9,1.4,x
COc1ccc2[nH]cc(C(=O)CN(C)CCc3ccc(OC)c(OC)c3)c2c1,1.3,17.4,-1.6,0.4,x
COc1ccc(CNC(=O)C2CCN(S(=O)(=O)N3CCCC3)CC2)cc1,8.5,13.6,-7.1,0.5,x
O=C(Nc1ccccc1Cl)N1CCN(c2ccc3nnc(-c4ccc(F)cc4)n3n2)CC1,18.1,36.3*,-3.1,3.7,16.6
Cc1sc2ncnc(SCC(=O)N3CCCC3)c2c1C,8.3,-1.6,-1.8,0.4,x
CCOc1ccc(NS(=O)(=O)c2ccc(-c3cnc(C4CC4)o3)cc2)cc1,25.7,-21.8,-2.3,7.3,x
COc1cc(/C=C2/CCc3ccccc3C2=O)cc(OC)c1OC,-10.2,-51.7,-5.1,x,x
CCOc1cc(/C=C2\N=C(SC(C)C(N)=O)N(c3ccc(OC(F)F)cc3)C2=O)ccc1O (stereo not drawn),-0.4,41.4*,17.1,-3.4,18.1
COc1cccc(-c2c(NC(=O)c3ccco3)n(-c3ccc(C)cc3)nc(C)c2=O)c1,-16.2,3.3,0.9,2.2,x
Nc1ccc(C(=O)OCc2nc3cc4ccccc4cc3[nH]2)cc1,-41.9,i,-0.6,0.4,-381.4
COC(=O)CSc1nc(N)c(C#N)c(CC(C)C)c1C#N,-2.4,8.1,x,-0.7,x
CC(=O)Nc1ccc(N/C(N)=N/c2nc(C)cc(C)n2)cc1,-5.8,0.0,x,13.0,x
Cc1ccc(S(=O)(=O)N(CC(O)CN2CCOCC2)c2cccc([N+](=O)[O-])c2)cc1 (stereo not drawn),29.1,-0.7,-7.9,-9.4,x
Cc1cc(C)c(-c2csc(NC(=O)c3n[nH]c(=O)c4ccccc34)n2)c(C)c1,-13.7,-333.0,6.3,15.1,-227.4
Cn1c(N)c(S(=O)(=O)N2CCN(C(=O)c3ccco3)CC2)c(=O)n(C)c1=O,11.5,5.8,-14.5,5.8,x
Cc1cc(=O)[nH]c2ccc(S(=O)(=O)NC3CCCCC3)cc12,-26.1,27.8,11.6,-17.0,x
CCCCCNC(=O)c1ccc2c(=O)n(CC3CCCO3)c(=S)[nH]c2c1 (stereo not drawn),-4.3,23.8,-0.7,8.6,x
COc1ccc(OC(=O)C(C)N2C(=O)c3ccccc3C2=O)cc1 (stereo not drawn),-1.8,0.9,x,3.8,x

# Screens (PubChem)
